Measured values from PubChem BioAssay AID1628 (Sanford-Burnham Center for Chemical Genomics, 2009).
The campaign covered roughly 190,000 compounds. About 930 (0.49%) were called active. The list shows a part of the results. Measured potencies and affinities stand elsewhere. A number with no mark means an inactive call.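 The calls were made as follows: active = z-score of insulin promoter reporter brightness in nuclei below -3 at 5 µM, with at least 500 cells counted; inconclusive = wells with under 500 cells, flagged as toxic or sparse; inactive = the rest.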

Test: insulin promoter down-regulators in MIN6 cells, imaging, high-content screening, mouse beta cells (AID 1628)
Conditions: MIN6 insulin promoter GFP reporter, at 5 µM, active compounds read low

SMILES | z-score
O=C(NCCc1ccc(Cl)cc1)c1cccs1 | 1.56
O=C(/C=C/c1cn(CC(O)CN2CCCCCC2)c2ccccc12)c1cccs1 (stereo unspecified) | 5.06
Cn1cnc2c(NCc3ccco3)ncnc21 | -0.11
COc1ccc(CNc2cc(NCCCO)c([N+](=O)[O-])c3nonc23)cc1 | 2.28
CCOC(=O)c1sc(NCCNc2nc(C)c(C(=O)OCC)s2)nc1C | -0.64
Cc1ccc(S(=O)(=O)N(C)c2ccc(C(=O)N3CCCCC3)cc2)cc1 | -5.08 (active)
Cc1cccc(NC(=O)Nc2ccc(C#N)cc2)n1 | 3.41
N#C/C(=C\c1ccc(N2CCOCC2)o1)c1ccccc1 | 4.39
Nc1nonc1C(=O)NCCNCc1ccccc1OCc1ccccc1F | -3.51 (active)
O=C(c1ccco1)N(Cc1ccccc1)c1cccc([N+](=O)[O-])c1 | 2.28
CC(CNCC1CCCO1)COc1cccc2ccccc12 (stereo unspecified) | -4.31 (active)
CN(/C(=N\S(=O)(=O)c1ccccc1)c1ccccc1)c1ccc(O)cc1 | 1.42
N#C/C(=C/c1ccc(N2CCCCC2)o1)c1cccc(F)c1 | 14.6
CCOC(=O)c1sc2cc([N+](=O)[O-])cc(SCC(C)C)c2c1N | 13.9
COCCN1CN(S(=O)(=O)c2ccccc2)c2nc3ccccc3nc21 | 3.14
Clc1ccc2oc(-c3ccccn3)nc2c1 | 3
COc1ccc(-c2csc(NC(=O)c3ccccc3NS(=O)(=O)c3ccc(F)c(F)c3)n2)cc1 | -4.95 (active)
CCOC(=O)CNC(=O)c1cn(C)c(=O)c2cc(OC)c(OC)cc12 | 3.18
CCCCCCCCCCCC(=O)c1c(O)cccc1O | -0.04
COc1c2c(nc3ccccc13)OC(C(C)(O)COC(C)=O)C2 (stereo unspecified) | 3.26
Cc1cccc(OCCNc2nc3c(c(=O)n(C)c(=O)n3C)n2C)c1 | 4.22
NC1=NC[C@@H](Cc2ccc(O)cc2)N1CCCCC1CCCCC1 | -1.05
CCOC(=O)COc1cccc2c(=O)n(CC(=O)NCCc3ccc(OC)c(OC)c3)ccc12 | 3.56
CN(C)c1ccc(/C=C(\C#N)C(=O)Nc2nc3c(s2)CCN(Cc2ccccc2)C3)cc1 | 15.1

SMILES | z-score
CCCN1CC=C2C(C#N)=C(N)C(C#N)(C#N)C(c3cc(OC)ccc3OC)C2C1 (stereo unspecified) | 15.3
Cc1cc(C)n(-c2ccc(C(=O)OCC(=O)N(CC(C)C)C3CCS(=O)(=O)C3)cc2)n1 (stereo unspecified) | 3.33
COc1ccc(C(=S)N2CCCC2)cc1 | 0.82
CCOC(=O)c1cnn(-c2cc(C)nc3c(-c4ccccc4)cnn23)c1N | 3.62
O=[N+]([O-])c1ccc(N(c2ccccc2)c2ccccc2)cc1 | 3.11
Cc1noc(C)c1CSCC(=O)N1CCN(c2ccc(F)cc2)CC1 | -3.68 (active)
Cc1ccc(Nc2nc(Cl)c(C=O)s2)cc1Cl | 6.83
COc1cc2cc(C)c3nnc(SCC(=O)Nc4cc(C)on4)n3c2cc1OC | 5.98
CCc1ccc(NC(=O)c2c(C(=O)Nc3ccccc3)sc3nc(C)cc(=O)n23)cc1 | -3.57 (active)
COCc1cc(C)nc(Nc2ccccc2C)c1C#N | 3.32
COC(=O)CSc1nc2ccccn2c(=O)c1C=O | 4.58
Cc1ccc(-n2c(Cc3cccs3)nnc2SCC(=O)OC(C)C)cc1 | 3.05
Cc1ccc(OCCN2CCN(C(=O)CCC(=O)Nc3nnc(C)s3)CC2)cc1 | 0.99
Cc1cc2oc(=O)cc(CN3CCN(C/C=C/c4ccccc4)CC3)c2cc1O | -3.48 (active)
CN1/C(=C\C=C(/C#N)C(=O)Nc2ccc(Cl)cc2)C(C)(C)c2ccccc21 | 8.8
O=C(Nc1ccc(N2CCN(C(=O)c3ccccc3)CC2)c(Cl)c1)c1ccc(Br)o1 | -3.01 (active)
CCCCOc1ccc(-c2cc(C(F)(F)F)c(C#N)c(SCC(=O)O)n2)cc1 | 4.82
NCCc1nnc(SCc2ccccc2F)o1 | 1.04
CNC(=O)c1c(NC(=O)c2ccc(S(=O)(=O)N3CCCc4ccccc43)cc2)sc2c1CCN(C)C2 | 8.33
Cc1cc(C(=O)CSc2nnnn2-c2ccccc2)c(C)n1CC1CCCO1 (stereo unspecified) | -1.4
CN1CC=C2C(C#N)=C(N)C(C#N)(C#N)[C@H](c3cccc(Cl)c3)C2C1 (stereo partly specified) | 15.9
COC(=O)c1cc(NC(=O)c2ccccc2)c(=O)oc1/C=C/Nc1ccc(Oc2ccccc2)cc1 | 10.8
O=C(NCCCCc1ccccc1)c1ccc(Br)o1 | 1.07
Cc1ccc(C(=O)NCCCn2ccnc2)cc1[N+](=O)[O-] | 5.54

SMILES | z-score
S=C(Nc1ccc(Oc2ccc(NC(=S)NC3CCCCC3)cc2)cc1)NC1CCCCC1 | -5.62 (active)
COc1ccccc1N/C=C/c1onc(C)c1[N+](=O)[O-] | 4.57
O=C1c2ccccc2-n2c1nc1ccccc1c2=O | -2.2
COC(=O)c1c(NC(=O)CN2CCN(Cc3ccc4c(c3)OCO4)CC2)sc(C)c1C | -5.05 (active)
C=CCn1c(-c2csc(-c3ccc(OC)c(OC)c3)n2)n[nH]c1=S | -3.05 (active)
Cn1c(=O)[nH]c(=O)c2c1nc(N1CCCCC1)n2CCCSc1nc2ccccc2s1 | 0.01
COc1ccc(NC2=Nc3ccccc3N3C2=Nc2c(c(C)nn2-c2ccc(C)cc2)C3c2cccnc2)cc1 (stereo unspecified) | 3.08
Cc1ccc(/C=N/NC(=O)NC2CCCCC2)o1 | -4.13 (active)
Cn1ccc(=S)c2ccccc21 | 3.38
CCOC(=O)C1CCN(S(=O)(=O)c2ccc3c(c2)CCCN3C(C)=O)CC1 | -4.86 (active)
CCC(/C=C1\Sc2ccc(OC)cc2N1CC)=C\c1sc2ccc(OC)cc2[n+]1CCCS(=O)(=O)[O-] | -3.29 (active)
O=C(CSc1ccccn1)Nc1cccc2ccccc12 | 2.55
COc1cc(OC)c2c(-c3ccccc3)cc(=O)oc2c1 | -1.04
O=c1oc2c(CN3CCCCC3)c(O)ccc2cc1-c1nc2ccccc2[nH]1 | 3.57
CCN(CC)C(=O)Oc1cc(=O)n(C)c2ccccc12 | -3.24 (active)
CCN1C(=O)/C(=C/c2ccc(N3CCCC3)cc2)NC1=S | 15.8
Cc1ccc(N2CCN(C3=NC(=O)/C(=C\c4cccs4)S3)CC2)cc1 | -4.27 (active)
C=CCn1c(SCC(=O)Nc2cc3oc4ccccc4c3cc2OC)nnc1-c1cnccn1 | -3.06 (active)
Cc1ccc(CN=Cc2[nH]c3ccc(Br)c(Cl)c3c2O)cc1 | 9.43
CC(Cc1cccs1)NC(=O)Nc1ccccc1 (stereo unspecified) | -4.74 (active)
O=C(CN1CCOCC1)Nc1nc(-c2ccc3c(c2)CCN3S(=O)(=O)c2ccccc2)cs1 | -3.24 (active)
COc1ccc(C)cc1NC(=O)CC(NC(C)=O)c1ccccc1 (stereo unspecified) | 4.5
CCN(CC)c1ccc2cc(C(N)=O)/c(=N\NC(=O)c3ccncc3)oc2c1 | 5.56
CCOC(=O)c1c2c3c(c(Cl)ccc3[nH]c1=O)C(=O)c1ccccc1-2 | -3.28 (active)

SMILES | z-score
Cc1ccc(-c2cn3nc(-c4ccccc4)c(-c4ccccc4)nc3n2)cc1 | 8.16
O=c1[nH]c2ccccc2nc1/C=C/c1ccc(F)cc1 | 5.99
COc1cccc(NC(=O)Cn2c(-c3cncs3)nc3ccccc32)c1 | 5.27
CS(=O)(=O)ON=C1CCN(S(=O)(=O)c2ccccc2)CC1 | 3.51
COC(=O)c1cn(NC(=O)/C=C/c2cc(OC)ccc2OC)c(=O)c2ccccc12 | -3.15 (active)
Cc1cc(OCC(=O)NCc2cccnc2)ccc1[N+](=O)[O-] | -4.17 (active)
CCC(=O)N1c2ccccc2C(N(C(C)=O)c2ccccc2)CC1C (stereo unspecified) | 0.92
Cc1ccc(Cn2nnc3c(=O)n(CC(=O)NCc4ccco4)cnc32)cc1 | 1.28
CCOC(=O)N1CCC(NC(=O)c2cc(C(=O)Nc3ccc(OC)c(OC)c3)ccc2CO)CC1 | 3.42
CCOC(=O)COc1ccc(C(=O)NC2CCCCC2)cc1 | 4.25
Cc1ccc(NS(=O)(=O)c2ccc(CCC(=O)O)cc2)cc1 | 1.37
CCNC(=S)N/N=C/c1ccc(-c2ccccc2)o1 | -3.35 (active)
NC(=S)n1[nH]c(-c2ccc([N+](=O)[O-])cc2)c(N=Nc2ccc(Cl)cc2)c1=O | -5.03 (active)
O=C1CN(C(=O)COc2ncnc3ccccc23)c2ccccc2N1 | 4.05
COC(=O)c1ccc(N2C(=O)CC(Sc3n[nH]c(C)n3)C2=O)cc1 (stereo unspecified) | 1.02
COc1cccc(/C=N/NC(=O)c2ccc(N(C)S(=O)(=O)c3ccccc3)cc2)c1OC | 3.8
CSC(=Nc1cccc(C)c1)NC#N | -5.35 (active)
CCN(CC)c1ccc(/C=C2\SC(=O)N(C(C)C)C2=O)o1 | 17.4
O=C1S/C(=C\c2ccc(N3CCOCC3)o2)C(=O)N1Cc1c(F)cccc1Cl | 14.9
Cc1cc(C)c2nc(NNC(=O)c3cc(-c4cccs4)nc4ccccc34)sc2c1 | 3.73
Cc1[nH]c2ccccc2c1/C=N/Nc1ccc([N+](=O)[O-])cc1 | 13.9
O=C(NCCc1csc(-c2ccccc2)n1)c1ccccc1F | 4.15
CCC(C)NS(=O)(=O)c1ccc(OCC(=O)N2CCC(C)CC2)cc1 (stereo unspecified) | 0.84
CCOC(=O)c1ccccc1NC(=O)c1ccc2c(=O)n3c(nc2c1)CCCCC3 | -3.69 (active)
